# Assay results from PubChem BioAssay (NCATS).
# Where “and” joins values, the source holds several entries; their conditions need not be identical. Identical values can stand only once. Results filed as inconclusive are left out. Where a call stands in place of a potency, no number is given. The source holds several records for some structures; these can differ, active in one and inactive in another. A number with no mark means an inactive call. Calls of active or inactive are those of the source. Calls follow the shape of the dose curve; as a rule, active = well fitted curve in the direction sought with a large enough effect; inconclusive = small, poorly fitted or top-dose-only effect, or another doubt; inactive = no such curve, though single readings can be large; an effect the other way counts as inactive or inconclusive.
# Experiments:
# KB-3-1 = experiment: Cytotoxic Profiling of Annotated Libraries Using Quantitative High-Throughput Screening (AID 1296008); settings: Five cell lines viability, CellTiter-Glo ATP luminescence, 48-72 h; max response: stronger effect = lower value; also: nearly all actives have a fitted effect of over 60% in size
# In short: (§1)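 Cells exposed to compounds for 48 or 72 hr at 37 degrees Celsius. Viability read as ATP-coupled luminescence with CellTiter-Glo after 10 min at room temperature.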
# NIH3T3 [1] = experiment: as above; settings: Five cell lines viability, CellTiter-Glo ATP luminescence, 48-72 h; max response: stronger effect = lower value
# In short: as §1
# HACAT = experiment: qHTS assay to identify novel small-molecules to repurpose for Merkel cell carcinoma treatment (AID 1296009); settings: MCC and control cell lines, CellTiter-Glo viability, 72 h; also: nearly all actives have a fitted effect of over 60% in size
# In short: (§2)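 CellTiter-Glo luminescence after 72 hr compound exposure at 37 degree celsius gave cell viability. Libraries NPC and MIPE were run as 8- and 11-point dose responses; RLUs normalized to DMSO (negative) and no-cell (cytotoxicity) controls.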
# MCC-13 = experiment: as above; settings: MCC and control cell lines, CellTiter-Glo viability, 72 h; series mostly up to 46 µM
# In short: as §2
# MCC-26 = experiment: as above; settings: MCC and control cell lines, CellTiter-Glo viability, 72 h; series mostly up to 46 µM
# In short: as §2
# MKL-1 = experiment: as above; settings: MCC and control cell lines, CellTiter-Glo viability, 72 h; series mostly up to 46 µM
# In short: as §2
# MKL-2 = experiment: as above; settings: MCC and control cell lines, CellTiter-Glo viability, 72 h; series mostly up to 46 µM
# In short: as §2
# NIH3T3 [2] = experiment: as above; settings: MCC and control cell lines, CellTiter-Glo viability, 72 h; series mostly up to 44.8 µM
# In short: as §2
# WaGa = experiment: as above; settings: MCC and control cell lines, CellTiter-Glo viability, 72 h; series mostly up to 46 µM
# In short: as §2
# C33A = experiment: Primary qHTS to identify gynecologic anti-cancer compounds using libraries of approved drugs and bioactive compounds (AID 1345084); settings: Gynecologic cancer cell panel viability, ATPlite luminescence, 48 h; series mostly up to 57.5 µM; also: nearly all actives have a fitted effect of over 55% in size
# In short: (§3)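 Luminescence from the ATPlite ATP-monitoring reagent indicates viable cell number; lower signal means cytotoxicity. Cells received compound 16 h after seeding and were exposed for 48 h across five concentrations.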
# CASKI = experiment: as above; settings: Gynecologic cancer cell panel viability, ATPlite luminescence, 48 h; series mostly up to 57.5 µM
# In short: as §3
# Es-2 = experiment: as above; settings: Gynecologic cancer cell panel viability, ATPlite luminescence, 48 h; series mostly up to 57.5 µM
# In short: as §3
# HeLa = experiment: as above; settings: Gynecologic cancer cell panel viability, ATPlite luminescence, 48 h; series mostly up to 57.5 µM
# In short: as §3
# Hek293T [3] = experiment: as above; settings: Gynecologic cancer cell panel viability, ATPlite luminescence, 48 h, control line for the selectivity index; series mostly up to 57.5 µM
# In short: as §3
# JEG-3 = experiment: as above; settings: Gynecologic cancer cell panel viability, ATPlite luminescence, 48 h; series mostly up to 57.5 µM
# In short: as §3
# OV90 = experiment: as above; settings: Gynecologic cancer cell panel viability, ATPlite luminescence, 48 h; series mostly up to 57.5 µM
# In short: as §3
# PA-1 = experiment: as above; settings: Gynecologic cancer cell panel viability, ATPlite luminescence, 48 h; series mostly up to 57.5 µM
# In short: as §3
# UISO = experiment: qHTS assay to identify novel small-molecules to repurpose for Merkel cell carcinoma treatment (AID 1296009); settings: MCC and control cell lines, CellTiter-Glo viability, 72 h; series mostly up to 46 µM; also: nearly all actives have a fitted effect of over 60% in size
# In short: as §2
# HEK293T [4] = experiment: as above; settings: MCC and control cell lines, CellTiter-Glo viability, 72 h; at 44.8 µM (top of the series) unless noted
# In short: as §2
# CAOV3 = experiment: Primary qHTS to identify gynecologic anti-cancer compounds using libraries of approved drugs and bioactive compounds (AID 1345084); settings: Gynecologic cancer cell panel viability, ATPlite luminescence, 48 h; series mostly up to 57.5 µM; also: nearly all actives have a fitted effect of over 55% in size
# In short: as §3
# [5] = at 44.8 µM (top of the series) unless noted
# Potency is read from the fitted curve at half-maximal effect.
compound,measurement,setting,value
O=C1C(c2c(O)[nH]c3ccccc23)=Nc2ccccc21,outcome,KB-3-1,inactive
same,max response,NIH3T3 [1],2.3%
same,outcome,NIH3T3 [1],inactive
same,outcome,HACAT; at 17.4 µM (top of the series),inactive
same,outcome,HACAT; at 44.8 µM (top of the series),inactive
same,Potency,MCC-13,inactive
same,Potency,MCC-26,inactive
same,Potency,MKL-1,inactive
same,Potency,MKL-2,inactive
same,Potency,NIH3T3 [2],inactive
same,Potency,WaGa,inactive
same,Potency,C33A,inactive
same,Potency,CASKI,inactive
same,Potency,Es-2,inactive
same,Potency,HeLa,inactive
same,Potency,Hek293T [3],inactive
same,Potency,JEG-3,inactive
same,Potency,OV90,inactive
same,Potency,PA-1,inactive
CNc1nc(Nc2ccc(C(=O)N3CCOCC3)cc2OC)ncc1Cl,max response,KB-3-1,-5.95%
same,outcome,KB-3-1,inactive
same,outcome,HACAT; [5],inactive
same,Potency,MCC-13,inactive
same,Potency,MCC-26,inactive
same,Potency,MKL-1,inactive
same,Potency,MKL-2,inactive
same,Potency,UISO,inactive
same,Potency,WaGa,inactive
same,Potency,C33A,inactive
same,Potency,CASKI,inactive
same,Potency,Es-2,inactive
same,Potency,HeLa,inactive
same,Potency,Hek293T [3],inactive
same,Potency,PA-1,inactive
COc1cc2ncnc(Nc3cc(Br)c(O)c(Br)c3)c2cc1OC,outcome,KB-3-1,inactive
same,max response,NIH3T3 [1],-4.77%
same,outcome,NIH3T3 [1],inactive
same,outcome,HEK293T [4],inactive
same,Potency,MCC-13,inactive
same,Potency,MCC-26,inactive
same,Potency,MKL-1,inactive
same,Potency,NIH3T3 [2],inactive
same,Potency,WaGa,inactive
same,Potency,C33A,inactive
same,Potency,CAOV3,inactive
same,Potency,CASKI,inactive
same,Potency,Es-2,inactive
same,Potency,HeLa,inactive
same,Potency,Hek293T [3],inactive
same,Potency,JEG-3,inactive
same,Potency,OV90,inactive
same,Potency,PA-1,inactive
Cc1ccccc1C(C(=O)NC1CCCCC1)N(C(=O)CNc1ccc(C#N)cc1)c1cccc(F)c1 (centres undefined),max response,KB-3-1,5.31%
same,outcome,KB-3-1,inactive
same,max response,NIH3T3 [1],-3.8% and -0.279%
same,outcome,HACAT; [5],inactive
same,outcome,HEK293T [4],inactive
same,Potency,MCC-13,inactive
same,Potency,MCC-26,inactive
same,Potency,MKL-1,inactive
same,Potency,MKL-2,inactive
same,Potency,UISO,inactive
same,Potency,WaGa,inactive
same,Potency,C33A,inactive
same,Potency,CAOV3,inactive
same,Potency,CASKI,inactive
same,Potency,Es-2,inactive
same,Potency,HeLa,inactive
same,Potency,Hek293T [3],inactive
same,Potency,JEG-3,inactive
same,Potency,OV90,inactive
CN[C@@H](C)[C@H]1[C@H](O)C[C@@]2(C)[C@@H]3CC[C@H]4C(C)(C)[C@@H](NC)CC[C@@]45C[C@@]35CC[C@]12C,max response,KB-3-1,4.02%
same,outcome,KB-3-1,inactive
same,outcome,NIH3T3 [1],inactive
same,outcome,HACAT; [5],inactive [at 9.27 µM]
same,Potency,MCC-13,inactive
same,Potency,MCC-26,inactive
same,Potency,MKL-1,inactive
same,Potency,MKL-2,inactive
same,Potency,NIH3T3 [2],inactive
same,Potency,UISO,inactive
same,Potency,WaGa,inactive
same,"activity change, negative = cytotoxicity",C33A,14.9% [at 11.6 µM]
same,"activity change, negative = cytotoxicity",CASKI,1.7% [at 11.6 µM]
same,"activity change, negative = cytotoxicity",Es-2,-1.65% [at 11.6 µM]
same,"activity change, negative = cytotoxicity",HeLa,13.6% [at 11.6 µM]
same,"activity change, negative = cytotoxicity",Hek293T [3],-11.4% [at 11.6 µM]
same,"activity change, negative = cytotoxicity",JEG-3,6.85% [at 11.6 µM]
same,"activity change, negative = cytotoxicity",PA-1,-14% [at 11.6 µM]
CC(C)CNc1ccnc(NCc2csc(-c3ccccc3)n2)n1,Potency,KB-3-1,14.6 µM (active)
same,Potency,NIH3T3 [1],23.1 µM (active)
same,max response,NIH3T3 [1],-17.2%
same,Potency,MCC-26,inactive
same,Potency,MKL-2,16.6 µM (active)
same,Potency,UISO,13.2 µM (active)
same,Potency,Es-2,22.4 µM (active)
same,Potency,HeLa,inactive
same,Potency,JEG-3,inactive
same,Potency,PA-1,12.6 µM (active)
NC1(C(=O)N[C@@H](CCO)c2ccc(Cl)cc2)CCN(c2ncnc3[nH]ccc23)CC1,max response,KB-3-1,-18% and -7.12%
same,max response,NIH3T3 [1],-1.34%
same,outcome,NIH3T3 [1],inactive
same,Potency,MCC-13,inactive
same,Potency,MCC-26,inactive
same,Potency,MKL-1,inactive
same,Potency,NIH3T3 [2],inactive
same,Potency,C33A,2.51 µM (active)
same,Potency,Es-2,inactive
same,Potency,HeLa,inactive
same,Potency,OV90,inactive
COc1ccc(Cn2ccc3ccc(C(=O)NO)cc32)cc1,max response,KB-3-1,8.71%
same,outcome,KB-3-1,inactive
same,outcome,HACAT; [5],inactive
same,Potency,MCC-13,inactive
same,Potency,MCC-26,inactive
same,Potency,MKL-2,inactive
same,Potency,C33A,inactive
same,Potency,CAOV3,inactive
same,Potency,CASKI,inactive
same,Potency,Es-2,inactive
same,Potency,HeLa,inactive
same,Potency,Hek293T [3],inactive
same,Potency,OV90,inactive
Cc1cc2c(cc1C1(c3ccc(C(=O)O)cn3)CC1)C(C)(C)CCC2(C)C,max response,KB-3-1,4.32%
same,outcome,KB-3-1,inactive
same,outcome,NIH3T3 [1],inactive
same,Potency,MCC-13,inactive
same,Potency,MCC-26,inactive
same,Potency,MKL-1,inactive
same,Potency,MKL-2,inactive
same,Potency,NIH3T3 [2],inactive
same,Potency,UISO,inactive
same,Potency,WaGa,inactive
same,Potency,C33A,inactive
same,Potency,CAOV3,inactive
same,Potency,JEG-3,inactive
same,Potency,OV90,inactive
CCCCn1c(=O)n(Cc2ccccc2F)c(=O)c2[nH]c(Cc3ccc(NC(C)=O)cc3)nc21,max response,KB-3-1,-6.11%
same,outcome,KB-3-1,inactive
same,max response,NIH3T3 [1],-1.2% and 4.04%
same,outcome,HACAT; [5],inactive
same,Potency,MCC-13,inactive
same,Potency,MCC-26,inactive
same,Potency,MKL-1,inactive
same,Potency,MKL-2,inactive
same,Potency,UISO,inactive
same,Potency,WaGa,inactive
same,Potency,C33A,inactive
same,Potency,CAOV3,inactive
same,Potency,CASKI,inactive
same,Potency,Es-2,inactive
same,Potency,HeLa,inactive
same,Potency,Hek293T [3],inactive
same,Potency,JEG-3,inactive
same,Potency,OV90,inactive
same,Potency,PA-1,inactive
Cc1cnc(Nc2cccc(CN3CCOCC3)c2)nc1Nc1cccc(S(=O)(=O)NC(C)(C)C)c1,Potency,KB-3-1,2.31 µM (active)
same,max response,KB-3-1,6.82%
same,max response,NIH3T3 [1],-17.3%
same,outcome,HACAT; [5],inactive
same,outcome,HEK293T [4],inactive
same,Potency,MCC-13,inactive
same,Potency,MCC-26,inactive
same,Potency,MKL-1,inactive
same,Potency,MKL-2,inactive
same,Potency,UISO,inactive
same,Potency,WaGa,inactive
same,Potency,C33A,inactive
same,Potency,Es-2,inactive
same,Potency,Hek293T [3],inactive
same,Potency,JEG-3,inactive
same,Potency,OV90,inactive
CO[C@@H]1C(N(C)C(=O)c2ccccc2)C[C@H]2O[C@]1(C)n1c3ccccc3c3c4c(c5c6ccccc6n2c5c31)C(=O)NC4=O (some centres undefined),Potency,KB-3-1,10.5 µM (active)
CCN1CCN(c2ccc(Nc3cc(N(C)C(=O)Nc4c(Cl)c(OC)cc(OC)c4Cl)ncn3)cc2)CC1,Potency,KB-3-1,23.1 µM (active)
same,max response,KB-3-1,8.02%
same,outcome,NIH3T3 [1],inactive
same,Potency,MCC-13,inactive
same,Potency,MCC-26,inactive
same,Potency,MKL-1,inactive
same,Potency,MKL-2,inactive
same,Potency,NIH3T3 [2],inactive
same,Potency,WaGa,inactive
same,Potency,C33A,inactive
same,Potency,CASKI,inactive
same,Potency,Es-2,inactive
same,Potency,Hek293T [3],inactive
same,Potency,JEG-3,inactive
same,Potency,OV90,inactive
same,Potency,PA-1,inactive
